VDR inh: inhibitors of human vitamin D receptor. P11473. VDR-SRC2-3 peptide fluorescence polarization, 2 h. Potency, µM, for the others: max response, negative = inhibition, usual class: inhibitors. hit rate 0.93% among 400,000
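Inhibition of the VDR/SRC2-3 peptide interaction is quantified by fluorescence polarization. Compounds (23 nl, pintool) incubate with the reagents for 2 hours at ambient room temperature.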
ALOX12 inh: blocks human arachidonate 12S-lipoxygenase. P18054. purified 12hLO, xylenol orange hydroperoxide absorbance. Potency, µM (series often up to 108 µM), for the others: at the highest dose activity change, negative = inhibition, usual class: inhibitors. hit rate 1.1% among 580,000
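Hydroperoxide product was detected by ferrous iron/xylenol orange as the 573 to 405 nm absorbance ratio. Arachidonic acid at 40 uM (final) was turned over for 30 min at room temperature by 150 nM human 12hLO, pH 7.0 Hepes buffer, after 15 min compound preincubation.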
PLK1 PBD inh: PLK1 (human) polo-box domain binding inhibition; AID 720504; Plk1 PBD binding of FITC phosphopeptide, fluorescence polarization; Potency, µM, for the others: max response, negative = inhibition, hits mostly inhibitors; hit rate 2.8% among 360,000; further: series mostly up to about 57 µM; nearly all actives have a fitted effect of over 65% in size
Target sequence (P53350 whole entry, looked up, the tested form may be a part): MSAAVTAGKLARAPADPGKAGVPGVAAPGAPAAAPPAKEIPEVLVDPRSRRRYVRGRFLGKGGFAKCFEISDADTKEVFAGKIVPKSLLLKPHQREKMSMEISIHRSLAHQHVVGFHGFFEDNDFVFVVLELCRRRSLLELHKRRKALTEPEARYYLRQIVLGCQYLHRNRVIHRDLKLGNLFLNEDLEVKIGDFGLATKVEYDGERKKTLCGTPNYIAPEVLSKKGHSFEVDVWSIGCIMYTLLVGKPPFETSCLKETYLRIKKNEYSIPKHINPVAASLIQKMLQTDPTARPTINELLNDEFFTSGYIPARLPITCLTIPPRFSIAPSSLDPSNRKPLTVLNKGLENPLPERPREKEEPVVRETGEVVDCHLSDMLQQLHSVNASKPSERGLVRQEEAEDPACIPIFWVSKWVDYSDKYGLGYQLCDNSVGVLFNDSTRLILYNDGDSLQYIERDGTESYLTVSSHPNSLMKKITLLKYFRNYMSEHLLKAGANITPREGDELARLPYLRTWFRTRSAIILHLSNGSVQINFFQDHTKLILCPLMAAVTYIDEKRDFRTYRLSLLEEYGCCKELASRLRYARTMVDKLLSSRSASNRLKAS
KAT2A inh: inhibitors of human GCN5L2 histone acetyltransferase; Q92830; AID 504327; GCN5L2 HAT assay, ThioGlo1 CoA-SH fluorescence; hit rate 0.21% among 390,000; Potency, µM (doses to about 58.9 µM), without a hit: top-dose activity change, negative = inhibition, hits mostly inhibitors
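GCN5L2 (20nM final) in 50mM HEPES, 0.1mM EDTA pH 7.5, 0.01% Tween-20 was preincubated 15 min at room temperature with compound, then given ThioGlo1 (50uM), H3(1-25) peptide (75uM) and acetyl-CoA (70uM); CoA-thiol fluorescence (Ex340/Em540) was read at 0 and 20 min.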
* marks the source's active call; other numbers are inactive results; i = inactive; ? = inconclusive; . = no result shown; [ ] = another dose, or the depositor's remark. Only some compounds are listed: those with a hit (about 3% of all), similar ones and a draw of the others. The call rests on the fitted dose curve; in most records, active means well fitted curve in the direction sought with a large enough effect; inconclusive means small, poorly fitted or top-dose-only effect, or another doubt; inactive means no such curve, though single readings can be large; an effect the other way counts as inactive or inconclusive. On the % scale 0 is the no-effect control and ±100 the full control effect; potency means the concentration at half of the fitted maximal effect.

SMILES	VDR inh	ALOX12 inh	PLK1 PBD inh	KAT2A inh
O=C(c1ccccc1NS(=O)(=O)c1ccc([N+](=O)[O-])cc1[N+](=O)[O-])N1O[C@@H]2C=C[C@H]1C2	45µM*	-16%	?	-4%
CCC(C)NC(=O)CSc1nc2ccccc2o1 (stereo not drawn)	.	12%	.	.
O=c1[nH]c(NNC(=S)NCc2ccccc2)nc2c1C1(CCCCC1)Cc1ccccc1-2	-14%	35µM*	?	0%
O=c1[nH][nH]c2c1C(c1ccc(F)cc1)OC(CCc1ccccc1)C2 (stereo not drawn)	.	?	11µM*	.
O=C(NC1CCCCC1)c1cccnc1Cl	.	16%	.	.
COc1cccc(NC(=O)[C@H](C(C)C)n2nnc3ccccc3c2=O)c1	.	-4%	.	.
C/C(=N\NC(=O)c1csc(C)c1C)c1ccc(Cl)s1	-16%	15%	24µM*	-7%
O=C(C1CCCN(Cc2cccc3ccccc23)C1)N1CCCCC1 (stereo not drawn)	.	0.45µM*	.	.
O=C(C=Cc1ccc2c(c1)OCO2)c1ccccc1	40µM*	-4%	-5%	.
O=C(Cn1nc(-c2ccco2)ccc1=O)Nc1ccc(Br)cc1	?	?	21µM*	-8%
COc1ccc(C2c3cccn3CCN2S(=O)(=O)c2c(C)cc(C)cc2C)cc1OC (stereo not drawn)	.	-14%	.	.
O=C(CCN1CCC(c2ccccc2)C1)c1ccc2ccccc2c1 (stereo not drawn)	.	16µM*	.	.
CN(C)C(=O)c1ccc(NC(=O)c2ccc(C#N)cc2)cc1	.	-14%	.	.
CC1CCN(C(=S)NC(=O)c2ccccc2)CC1	6%	0%	-10%	0%
Cc1ccc(C(=O)/C=C/c2ccc(-c3ccccc3Br)o2)cc1	.	1.1µM*	.	.
Cc1ccc2c(c1)C(=O)C(=O)N2CC1COc2ccccc2O1 (stereo not drawn)	71µM*	-8%	?	-6%
COc1ccccc1NC(=O)c1ccccc1NC(=O)c1ccccc1C(=O)O	-15%	1.8µM*	-15%	-2%
COc1ccc(OC)c(-n2c(=O)c(C#N)cc3c(=O)n4cccc(C)c4nc32)c1	.	-17%	.	.
CCC1(N2CCN(S(=O)(=O)c3cc(F)ccc3C)CC2)CCN(C(=O)NC)C1 (stereo not drawn)	.	-21%	.	.
CC(C)CNc1nc(-c2ccc(S(=O)(=O)N3CCCCCC3)cc2)cs1	.	-6%	.	.
Cc1ccc2oc(C(=O)N3CCN(c4cccc(Cl)c4)CC3)cc(=O)c2c1	.	-25%	.	.
O=C(Cc1ccc(F)cc1)Nc1ccccc1C(F)(F)F	.	-55%	.	.
Cc1ccccc1CN1CCN(C(=O)c2sc(-c3ccc(F)cc3)nc2C)CC1	.	0%	.	.
O=C(Nc1ccccc1Cl)C12CC3CC(CC(C3)C1)C2	.	-22%	.	.
CCOCCCNC(=O)c1cc2cc(Cl)ccc2nc1C	.	23%	.	.
SMILES	VDR inh	ALOX12 inh	PLK1 PBD inh	KAT2A inh
O=C(CC1CCCCC1)NCc1cccnc1	.	33%	.	.
Clc1ccccc1/C=N/N1CCN(Cc2ccccc2)CC1	12%	?	-4%	-9%
O=C(Nc1ccc(N2CCC(N3CCCCC3)CC2)c(C(=O)O)c1)c1ccc(Br)cc1	7%	?	.	0%
Cc1ccc(SC(C)C(=O)NC2CCCC2)c(C)c1 (stereo not drawn)	.	-3%	.	.
CC1(C)C(/C=C/C=C/C=C/C=C2\N(CCCCS(=O)(=O)O)c3ccc4ccccc4c3C2(C)C)=[N+](CCCCS(=O)(=O)[O-])c2ccc3ccccc3c21	?	.	?	10µM*
CCC(CC)C(=O)Nc1cccc(/C(C)=N/NC(=O)c2ccccc2Cl)c1	8%	9%	27µM*	-9%
CN(C)c1ccc(C(=O)N2CCC3(CC2)NC(=O)N(c2ccccc2)N3)cc1	.	2.8µM*	.	.
COc1ccc(-c2ccc(CN3C(C)C(=O)N(Cc4cn(CCC5OCCO5)nn4)CCS3(=O)=O)cc2)cc1 (stereo not drawn)	.	16µM*	42µM*	.
Cc1occc1-c1nnc(SCC(=O)Nc2cccc(C(F)(F)F)c2)o1	.	-16%	.	.
O=[N+]([O-])c1ccc(NC(=S)Nc2ccc3c(c2)CCC3)cc1	.	40µM*	.	.
Cc1ccc(N(CC(=O)NCC2CCCO2)S(=O)(=O)c2ccccc2)cc1 (stereo not drawn)	.	-1%	.	.
C/C(=N\NS(=O)(=O)c1ccc(Br)cc1)c1ccncc1	?	32µM*	5.3µM*	-6%
CCOC(=O)c1ccccc1NC(=O)c1cnn(-c2ccc(OC)cc2)c1C1CCN(C(=O)OC(C)(C)C)CC1	10%	-17%	.	4%
O=C1C(=Cc2ccc(Br)o2)C(=O)c2ccccc21	1%	.	2.7µM*	?
CSCC[C@H](NC(=O)N1CCn2c1nc1ccccc12)C(=O)NCc1ccccc1	-11%	15%	-20%	-6%
Cc1ccoc1C(=O)NCCCNC(=O)c1occc1C	?	0%	27µM*	-7%
CCOc1cccc(C(=O)NC(=S)Nc2ccc(Cl)cc2C(=O)O)c1	?	?	5.3µM*	-1%
Cn1c(=S)[nH]c2cccnc21	-11%	?	-12%	-9%
C=CCOc1ccc(C(=O)/C=C2/C(=O)Nc3ccccc32)cc1	?	-27%	-8%	-3%
O=C(CCN1CCC(c2ccccc2)C1)c1ccco1 (stereo not drawn)	.	-23%	.	.
O=C(NC12CC3CC(CC(C3)C1)C2)c1ccc(F)cc1	.	-21%	.	.
Cc1cccc(C)c1NC(=O)C(c1ccc(-c2ccccc2)cc1)n1c(=O)c(-c2ccco2)nc2ccccc21 (stereo not drawn)	.	13µM*	?	.
CCCCOCCCNS(=O)(=O)c1ccccc1	-1%	-8%	-4%	-5%
CN1CCN(C2=C(NS(=O)(=O)c3ccccc3)C(=O)c3ccccc3C2=O)CC1	2%	.	-28%	-2%
O=[N+]([O-])c1ccccc1NC(=S)N/N=C/c1ccc(O)c(O)c1	?	?	12µM*	-5%
SMILES	VDR inh	ALOX12 inh	PLK1 PBD inh	KAT2A inh
O=C(N/N=C/c1ccco1)C1COc2ccccc2O1 (stereo not drawn)	7%	-11%	-4%	-3%
COc1ccc(NC(=S)NCCN2CCC(C)CC2)cc1Cl	?	?	11µM*	-5%
S=c1[nH]nc(-c2cccs2)n1C1CCCCC1	9%	?	-22%	-8%
Cc1cc(OCc2ccc(C(=O)n3cccn3)o2)ccc1Cl	-8%	-5%	24µM*	-5%
CCN(CC(=O)Nc1ccc(OC)cc1)C(=O)c1ccc2ccccc2c1	-5%	?	5%	2%
O=S(=O)(Nc1ccc(-c2cn3ccsc3n2)cc1)c1ccccc1	.	35µM*	.	.
Fc1cc(F)cc(Cc2nc3nccc(-c4ccsc4)n3n2)c1	.	2%	.	.
Cc1ccccc1CNC(C)(C)CO	.	-32%	.	.
Cc1ccc(S(=O)(=O)N2[C@@H](c3ccc(Cl)c(Cl)c3)C(C(=O)O)=C[C@H]2CC2CCCC2)cc1	-28%	28µM*	21µM*	?
